Results taken from PubChem BioAssay AID686979 (National Center for Advancing Translational Sciences (NCATS), 2013).
Screen size: about 420,000 compounds; about 50,000 (12%) were called active. Not shown: some 26% with an inconclusive outcome. Only a selection was taken, and actives are over-represented in it overall. A number with no mark means an inactive call. Calls follow the shape of the dose curve; as a rule, active = well fitted inhibition curve with a large enough effect; inconclusive = small, poorly fitted or top-dose-only effect; inactive = flat fitted curve, though single readings scatter.

Assay: qHTS for Inhibitors of human tyrosyl-DNA phosphodiesterase 1 (TDP1): qHTS in cells in presence of CPT; also: nearly all actives have a fitted effect of over 55% in size
Conditions: chicken DT40 Tdp1-/-;hTDP1 cells + 20 nM CPT, ATP luminescence, 48 h; series mostly up to 46.2 µM; activity change, negative = growth inhibition: at the top concentration
Method in brief: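 Cell growth measured by CellTiter-Glo luminescence after a minimum 48 h, 37 C compound exposure with 20 nM CPT in Tdp1-knockout DT40 cells stably expressing hTDP1, seeded 400/well; qHTS titration format.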
% is scaled to controls: 0 for no effect and ±100 for the full control effect; potency is read from the fitted curve at half-maximal effect.

SMILES | activity change, negative = growth inhibition | Potency
CN(CC#CCC(c1ccccc1)c1ccccc1)C(C)(C)C |  | 12.6 µM (active)
O=C(NC(Cc1ccc(O)cc1)C(=O)O)/C(=C/c1ccccc1)NC(=O)c1ccccc1 (centres undefined) | -11.8% | 
CC(C)NC(=O)N1Cc2cc(C(=O)NCC(F)(F)F)nc(-c3cccc(-c4cc5ccccc5o4)c3)c2[C@@H]1CCO |  | 18.4 µM (active)
CC1CC1C(=O)OCC(=O)c1c(N)n(C)c(=O)n(C)c1=O (centres undefined) | -2.39% | 
Cc1cc(C)cc(OCC(=O)NNC(=O)CCN2C(=O)c3ccccc3C2=O)c1 | -4.21% | 
CCCNC(=O)c1cc(C2CCCN(C(=O)c3ccc4c(c3)CCO4)C2)on1 (centres undefined) | 5.21% | 
O=C(OCC(=O)N1CCCC1=O)c1cc(S(=O)(=O)N2CCOCC2)ccc1Cl | 3.27% | 
COc1ccc(S(=O)(=O)N2CCOC2CNC(=O)C(=O)NCc2ccncc2)cc1C (centres undefined) | -28.4% | 
CCOc1[nH]n(-c2ccc(Cl)cc2)c(=O)c1C=Nc1ccc(O)cc1 |  | 5.8 µM (active)
O=C(NCC(=O)N1CCCCCCC1)c1ccccc1Cl | -3.35% | 
C=CCn1c(=NC(=O)c2cccs2)sc2cc(NC(C)=O)ccc21 |  | 13 µM (active)
Cc1cn(C2CC(O)C(CO)O2)c(=O)n(CCCc2ccccc2)c1=O (centres undefined) | -4.26% | 
O=C(CCN1C(=O)c2ccccc2C1=O)Nc1cccc(F)c1 | -3.34% | 
CCOc1ccc2nc(Nc3nc4ccc(NC(C)=O)cc4s3)sc2c1 |  | 18.4 µM (active)
CNS(=O)(=O)c1cccc(C(=O)NCC2CCCCC2)c1 | -6.28% | 
CCCN(CC1CC1)C(=O)COC(=O)c1ccc(C)cc1O | 6.29% | 
CC(=O)NC(=O)c1ccccc1O | 1.83% | 
COC(=O)CSc1snnc1-c1ccc(Cl)c(Cl)c1 | 4.95% | 
Cc1ccc(S(=O)(=O)N2CC[C@H]3[C@@H](C2)C(=O)C[C@@H](c2ccccc2)N3S(=O)(=O)c2ccc(C)cc2)cc1 | -12.4% | 
O=C(NCc1ccc(F)cc1)C1CCN(C(=O)Nc2ccc(F)cc2)CC1 | 7.91% | 
O=C(COc1ccc(Cl)cc1[N+](=O)[O-])N1CCCCC1 | -12.8% | 
CN(Cc1ccccc1)C(=O)C(=O)c1cn(CC(=O)N2CCCC2)c2ccccc12 | -23.2% | 
O=c1nc(NO)ccn1C1CCCO1 (centres undefined) | -3.51% | 
CN(c1ccccc1)S(=O)(=O)c1ccc(Cl)c(C(=O)OCC(=O)N2CCOCC2)c1 | 2.02% | 
Cc1ccccc1OCCSc1nc2ccc(NC(=O)c3ccco3)cc2s1 |  | 20.6 µM (active)

SMILES | activity change, negative = growth inhibition | Potency
CCCNC(=O)C(=O)Nc1cc2c3c(c1)CCC(=O)N3CCC2 | -0.193% | 
CCCOc1ccc(N2CC(C(=O)Nc3ccccn3)CC2=O)cc1 (centres undefined) | -0.824% | 
CC1(C)O[C@H]2CC(=O)OCC23[C@H]2CC[C@@]4(C)[C@H](c5ccoc5)OC(=O)[C@H]5O[C@]54[C@]2(C)C(=O)C[C@@H]13 (some centres undefined) | 4.62% | 
CSCCNC(=O)c1ccc2nc(Cc3ccccc3F)oc2c1 | 1.45% | 
CC1CCN(C(=O)c2ccc3c(c2)NC(=O)CN3)CC1 | -90.8% | 
Cc1ccc(C)c(Oc2c(C(F)(F)F)oc3c(CN4CCN(C)CC4)c(O)ccc3c2=O)c1 |  | 23.1 µM (active)
COc1ccc(Cl)cc1NS(=O)(=O)c1cccc(C(=O)NCC2CCCO2)c1 (centres undefined) | -18.3% | 
COc1ccc(CCNC(=O)Cc2ccc(C)cc2)cc1OC | -25.1% | 
COc1ccc(CCNC(=O)C2CCCN2C(=O)Nc2ccccc2)cc1OC (centres undefined) | 1.85% | 
COc1cc2nnn(-c3ccncc3)c2cc1OC | 1.19% | 
Cc1cccc(NS(=O)(=O)c2ccc(C)c(C(=O)NCc3cccnc3)c2)c1 |  | inactive
CCN(CC)S(=O)(=O)c1ccc(C)c(NC(=O)COc2ccc(Br)cc2Cl)c1 | -20.7% | 
Cc1ccc(C(=O)N2CCC(n3nccc3NC(=O)Nc3cccc(F)c3)CC2)cn1 | 1.87% | 
O=C1OCC2=C1C(c1ccc(Cl)cc1)c1cc3c(cc1O2)OCO3 (centres undefined) |  | 29.1 µM (active)
Cc1cc(=O)n2nc(N3CCC(C(=O)Nc4c(F)c(F)c(F)c(F)c4F)CC3)sc2n1 | 5.78% | 
Cc1ccc(C(=O)NC2CCN(C(=O)Nc3ccccc3Cl)CC2)cc1 | -7.58% | 
COc1ccc(NC(=O)c2cnc(NS(=O)(=O)c3ccccc3)nc2)cc1 | 1.22% | 
COc1ccc(-c2cc(NC(C)=O)c3ncc(-c4cc(OC)c(OC)c(OC)c4)n3c2)cn1 |  | 2.59 µM (active)
NC(CSC(c1ccccc1)(c1ccccc1)c1ccc(-c2ccccc2)cc1)C(=O)O (centres undefined) | -28.2% | 
COc1ccc([N+](=O)[O-])cc1N(CC(O)CN(CC(C)C)CC(C)C)S(=O)(=O)c1ccc(C)cc1 (centres undefined) |  | 25.9 µM (active)
CCCNC(=O)c1ccc(N2CCC3(CC2)CC(c2ccc(Cl)cc2)=NO3)c([N+](=O)[O-])c1 |  | 23.1 µM (active)
O=C(Nc1nncs1)c1cccc(S(=O)(=O)N2CCCCC2)c1 | -15.7% | 
CC(C)(C)C(=O)NC1CC2CCCC(C1)N2C(=O)Nc1ccccc1F (centres undefined) | 3.31% | 
CC1=C(C)CC2C(=O)N(c3cccc4ccccc34)C(=O)C2C1 (centres undefined) |  | 18.4 µM (active)
Cn1nc(C(=O)OCC(=O)N(Cc2ccccc2)C(C)(C)C)c2ccccc2c1=O | -21.9% | 

SMILES | activity change, negative = growth inhibition | Potency
O=C(NCc1nnc(SCC(=O)N2CCCCCC2)o1)c1ccc(F)cc1 | 3.58% | 
Cc1ccc2nc(NC(=O)C3CCN(S(=O)(=O)c4ccc5c(c4)oc(=O)n5C)CC3)sc2c1 |  | 5.8 µM (active)
C/C=C/C1=C(C(=O)O)N2C(=O)[C@@H](NC(=O)[C@H](N)c3ccc(O)cc3)[C@H]2SC1 | 22.8% | 
S=C1SCN(CCN2CCOCC2)CN1Cc1ccccc1 |  | 5.01 µM (active)
O=[N+]([O-])c1ccc(O)c(/C=N/Nc2ccccc2[N+](=O)[O-])c1 |  | 3.26 µM (active)
CC(C)C(NC(=O)C1CCC(C(C)(C)C)CC1)C(=O)NCCCN1CCCCC1 (centres undefined) | 26.4% | 
CN(C)S(=O)(=O)c1ccc(NC(=O)N2CCOCC2)cc1 | -5.71% | 
N#CCCN(C(=O)COC(=O)C1CCN(c2ccc(C(F)(F)F)cn2)CC1)c1ccc(F)cc1 | -17.8% | 
CCc1ccc(NC(=O)COC(=O)c2cccs2)cc1 | 1.08% | 
CCN(CC)CCCNC(=O)CCc1ccccc1 | 16.4% | 
Cc1ccc(NC(=S)N/N=C2/CCCc3c(C)cc(C)cc32)cc1 | 4.83% | 
O=C(CN1C(=O)c2ccccc2C1=O)NCc1ccc(C(=O)O)cc1 | 0.562% | 
COc1ccc(-c2c(C)c3ccc(O)c(CN4CCN(C)CC4)c3oc2=O)cc1OC | -29.5% | 
CCOC(=O)Cc1csc(NC(=O)CSc2nc(C)cc(=O)[nH]2)n1 |  | 23.1 µM (active)
CC(=O)C[C@@H]1OC[C@H](CO)N1S(=O)(=O)c1ccc(C)cc1 | -5.46% | 
COC1=CC(=O)OC(c2ccc(OC)cc2)C1 (centres undefined) | 10.2% | 
COC(=O)c1ccc(CNC(=O)c2ccc3oc(C(C)C)nc3c2)cc1 | -27.4% | 
Cc1cc(C)n2c(NCc3ccccc3)c(CC(C)C)nc2n1 |  | 14.6 µM (active)
COc1ccc(S(=O)(=O)NC(=O)C2(C)CCN2C(=O)COc2ccc(Cl)cc2)cc1 (centres undefined) | 1.46% | 
CC1=CC=CC2=N/C(=N\S(=O)(=O)c3ccc(F)cc3F)c3ccccc3CN12 | -4.68% | 
Cc1cc(=O)oc2c(C)c(OCC(=O)NCCc3ccc(S(N)(=O)=O)cc3)ccc12 | -8.7% | 
CCOC(=O)c1ccc(NC(=O)Cn2c(=O)cc(C)c3c(C)nn(-c4cccc(F)c4)c32)cc1 | -0.48% | 
CCOC(=O)c1c(NC(=O)CN2C(=O)NC3(CCC(C)CC3)C2=O)sc(C)c1CC (centres undefined) | -5.5% | 
COc1ccc(C2CC(c3cccs3)=NN2C(=O)COC(=O)c2cc3ccccc3cc2O)cc1OC (centres undefined) |  | inactive
Cc1ccc(-c2nc3c(C)cc(Br)cn3c2Cc2ccccc2)cc1 | -10.3% | 

SMILES | activity change, negative = growth inhibition | Potency
CC(=O)Oc1ccc2c(=O)oc(-c3ccc([N+](=O)[O-])cc3)nc2c1 | -2.32% | 
CC(=O)c1nn(-c2cccc(C(F)(F)F)c2)c(=O)[nH]c1=O | -7.71% | 
CCc1ccc(N2CC(C(=O)N3CCCCCC3)CC2=O)cc1 (centres undefined) | 2.2% | 
CCOC(=O)CCCCCC(=O)Nc1ccc2c(c1)CC(=O)N([C@@H](C)CO)C[C@H](C)[C@@H](CN(C)Cc1ccccc1)O2 |  | 18.4 µM (active)
CCN(Cc1ccccc1)Cc1c(O)ccc2c(=O)c(-c3ccc(Cl)cc3Cl)coc12 | 0.932% | 
CC(=O)Oc1ccc(C(C)=O)c2c1OCCO2 | -4.02% | 
Cc1ccc(N2C(=O)CC(Nc3cccc4ccccc34)C2=O)cc1 (centres undefined) | 6.75% | 
Cc1ccc2c(C(=O)CN3CCCC3)c(C)[nH]c2c1 | -19.6% | 
COc1ccc(OCCCCN2CCC(C)CC2)cc1 | -3.58% | 
COc1ccc(-c2cc(=O)oc3cc(OCC(=O)N[C@@H](Cc4c[nH]c5ccccc45)C(=O)O)ccc23)cc1 | 16.5% | 
O=C1CCC(=O)N(c2ccccc2)N1 | 4.59% | 
COC(=O)c1ccc(N2CCOCC2)c(NC(=O)c2ccc(Br)o2)c1 | 0.879% | 
O=C(Nc1cccc(F)c1)N1CC2(CCN(C(=O)c3cnccn3)CC2)C1 | 1.43% | 
CCc1c(C)nc(SCC(=O)NC2CCCC2)[nH]c1=O | -2.07% | 
COC(=O)c1c(C)[nH]c(C(=O)NCCc2ccc(S(N)(=O)=O)cc2)c1C | -0.0885% | 
O=C(CN1CCN(Cc2ccc(Cl)cc2)C1=O)NCc1ccc(F)cc1 | -26.3% | 
Cc1ccc(N(CC(=O)NCC2CCCO2)C(=O)CNS(=O)(=O)c2ccc(Cl)cc2)cc1 (centres undefined) | -2.58% | 
Cc1ccc(C)c(OCC(=O)N2CCN(C(=O)c3ccco3)CC2)c1 | -28.5% | 
CCc1ccc(NC(=O)CC2C(=O)NCCN2C(=S)Nc2ccccc2)cc1 (centres undefined) | -7.73% | 
CCOc1ccc(N/C=C/C(=O)c2cc(OC)c(OC)c(OC)c2)cc1 |  | 14.6 µM (active)
CC(=O)c1cc(-c2ccccc2)[nH]c1N1CCCC1 |  | 16.4 µM (active)
Cc1occc1C(=O)Nc1nnc(-c2ccncc2)s1 | 10.3% | 
CCc1ccccc1NC(=O)c1cnn(-c2ccc(F)cc2)c1C1CCNCC1 | 3.96% | 
CC(=O)c1cc2c(cc1NC(=O)Cn1nc(-c3ccc(F)cc3)ccc1=O)OCO2 | 3.19% | 
